# Source: PubChem BioAssay AID1851 (National Center for Advancing Translational Sciences (NCATS), 2009)
# “And” between values parts separate entries of the source, which are not always exact repeats. Identical values can stand only once. Among all 16,000 compounds or so, about 4,000 (25%) were called active. About 26% were inconclusive and are not listed. The call rests on the fitted dose curve; in most records, active means well fitted curve in the direction sought with a large enough effect; inconclusive means small, poorly fitted or top-dose-only effect, or effect the other way; inactive means no such curve, though single readings can be large or run the other way. A selection follows. Where a structure was tested more than once in an assay, its records may differ in their call.
# Target: Cytochrome P450 2C9 (Homo sapiens) (UniProt P11712)
# Assay: Cytochrome panel assay with activity outcomes
# Settings: recombinant CYP, pro-luciferin dealkylation, luminescence, p450-cyp2c9; series mostly up to 57.1 µM
# On the % scale 0 is the no-effect control and ±100 the full control effect.
# Cytochrome P450 2C9 (Homo sapiens), sequence (P11712 whole entry, looked up): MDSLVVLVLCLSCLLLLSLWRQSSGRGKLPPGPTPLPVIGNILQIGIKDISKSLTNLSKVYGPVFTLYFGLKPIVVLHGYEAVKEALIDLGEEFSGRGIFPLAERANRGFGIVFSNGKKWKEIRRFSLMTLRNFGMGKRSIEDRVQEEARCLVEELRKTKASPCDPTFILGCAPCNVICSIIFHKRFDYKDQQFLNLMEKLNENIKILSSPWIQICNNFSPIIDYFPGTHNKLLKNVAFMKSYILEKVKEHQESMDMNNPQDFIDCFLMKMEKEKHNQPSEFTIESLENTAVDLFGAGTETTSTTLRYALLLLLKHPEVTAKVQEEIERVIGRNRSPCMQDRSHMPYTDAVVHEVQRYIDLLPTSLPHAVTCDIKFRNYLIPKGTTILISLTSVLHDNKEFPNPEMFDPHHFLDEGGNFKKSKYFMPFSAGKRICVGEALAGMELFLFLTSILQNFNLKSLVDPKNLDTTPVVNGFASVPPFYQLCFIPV
SMILES,AC50,"activity, negative = inhibition"
COc1ccccc1-c1ccc2ncnc(NCCNC(C)=O)c2c1,,-2.65% [at 2.29 µM] (inactive)
CCOC(=O)CC(=O)CSc1nnc2c(n1)[nH]c1ccccc12,8.91 µM (active),
O=C(Nc1ccccc1)N1CC[C@@]2(CCCN(C(=O)c3cnccn3)C2)C1,inactive,
CCCCOC(=O)Nc1ccccc1C(=O)OC,inactive,
O=C(NCCCc1ccccc1)c1cccs1,15.8 µM (active),
Cc1sc(NC(=O)c2ccc(OCC(C)C)cc2)c(C(N)=O)c1-c1ccc(Cl)cc1Cl,0.562 µM (active),
CN1CCC(N(C)C(=O)CCc2nc3ccccc3c(=O)[nH]2)CC1,inactive,
CCN=C(N)CSS(=O)(=O)O,,-1.49% [at 11.4 µM] (inactive)
Cc1nc(Cl)c(C#N)cc1-c1ccccc1,10 µM (active),
CC1(C)OC(=O)N(Cc2ccco2)C1(C)O (stereo unspecified),inactive,
COc1c(/C=N/Nc2nc(N3CCCCC3)nc(N3CCCCC3)n2)cccc1[N+](=O)[O-],inactive,
C[C@@](Cc1ccc(O)c(O)c1)(NN)C(=O)O,inactive,
CN(C)C(=O)c1ccc(-c2nc(Nc3ccc(F)cc3)c3ccccc3n2)cc1,,-11.1% [at 2.29 µM] (inactive)
CN(CC(=O)O/N=C(\N)c1ccccn1)S(=O)(=O)c1ccccc1,inactive,
CN(C)C(=O)c1ccc(-c2cc(N(C)Cc3ccco3)ncn2)cc1,,0.869% [at 2.29 µM] (inactive)
CCc1ncc(CO)n1Cc1cccc2ccccc12,,-1.15% [at 11.4 µM] (inactive)
Cc1ccc(NC(=O)c2ccccc2C(=O)O)cc1C,,-16.6% [at 11.4 µM] (inactive)
C[N+]1(C)CCC(=C(c2ccccc2)c2ccccc2)CC1,inactive,
O=C(NCc1ccccc1)C12CN(Cc3ccccc3)CC1C(c1cccc([N+](=O)[O-])c1)=NO2 (stereo unspecified),7.94 µM (active),
CCN1CCN(CC(=O)N2c3ccccc3CC2C)CC1 (stereo unspecified),inactive,
C[C@@H](CCC(=O)O)C(=O)O,,3.2% [at 11.4 µM] (inactive)
OC[C@@H]1O[C@@H](n2cnc3cncnc32)[C@@H](O)[C@H]1O,inactive,
CCCCN1CCCC[C@H]1C(=O)Nc1c(C)cccc1C,,18.9% [at 25.6 µM] (inactive)

SMILES,AC50,"activity, negative = inhibition"
c1cncc(-c2nccc(NCc3cccs3)n2)c1,0.398 µM (active),
Cc1nc2cnc(Oc3ccccc3)nc2n(CCc2ccccc2)c1=O,inactive,
O=c1c(-c2cc(F)cc(F)c2)nc2cnc(N3CCOCC3)nc2n1C1CC1,inactive,
O=C(O)/C=C(/C(=O)O)[C@]12CCN3CC4=CCO[C@@H]5CC(=O)N[C@@H]1[C@H]5[C@H]4C[C@H]32,,-2.53% [at 11.4 µM] (inactive)
CCc1c2c(nc3c(C(C)C)cccc13)-c1cccc(=O)n1C2,15.8 µM (active),
COc1ccc(-n2c(=O)c(-c3cc(F)cc(F)c3)nc3cnc(N4CCOCC4)nc32)cc1,inactive,
OC(COCc1ccccc1)Cn1cnc2ccccc21 (stereo unspecified),12.6 µM (active),
CSc1ccccc1NC(=O)CSCc1ccc(C)cc1,10 µM (active),
Cc1ccccc1/C=N\NC(=O)c1csnn1,inactive,
Cc1c(/N=C/c2ccco2)n(Cc2ccccc2)c2ccccc12,14.1 µM (active),
C=CCSc1ccsc1C(=O)O,inactive,
CCOc1ccc(NC(=O)N2CCC(c3ccc(C)cc3)C2)cc1 (stereo unspecified),inactive,
CSc1nncc(/C(C)=N\Nc2ccccc2)n1,4.47 µM (active),
CO[C@H]1[C@H](O[C@H]2O[C@@H](C)[C@@H](O[C@@H]3C[C@](C)(O)[C@H](OC(=O)CC(C)C)[C@H](C)O3)[C@@H](N(C)C)[C@@H]2O)[C@@H](CC=O)C[C@@H](C)[C@@H](O)/C=C\C=C/C[C@@H](C)OC(=O)C[C@H]1OC(C)=O,inactive,
COc1cc(C2C(C#N)=C(N)N(Nc3ccccc3)C3=C2C(=O)CC(C)(C)C3)ccc1OCc1cccc(F)c1 (stereo unspecified),3.98 µM (active),
CCc1cc(Cl)c(OC)c(C(=O)NC[C@@H]2CCCN2CC)c1O,,0.663% [at 25.6 µM] (inactive)
CC(=O)NCCNc1nc(-c2ccc(N(C)C)cc2)nc2ccccc12,,-16.1% [at 2.29 µM] (inactive)
CCOc1ccc(N(C(C)C(=O)NC(C)CC)S(C)(=O)=O)cc1 (stereo unspecified),5.62 µM (active),
CCCCC(=O)Nc1nnc(SCC(=O)NC2CCCC2)s1,inactive,
N#C/C(=C\c1ccccc1)c1nc2ncccc2[nH]1,5.01 µM (active),
CCNc1ncc2nc(-c3cn(C)c4ccccc34)c(=O)n(Cc3cccc(OC)c3)c2n1,inactive,
CC(=O)Nc1nc(NC(C)=O)c2[nH]c(CO)nc2n1,,15.3% [at 11.4 µM] (inactive)
COc1ccc2[nH]cc(CCNc3ncncc3-c3ccccc3Cl)c2c1,0.2 µM (active),

SMILES,AC50,"activity, negative = inhibition"
CCN1CCC[C@@H]1CNC(=O)c1cc(S(N)(=O)=O)ccc1OC,inactive,
Cc1ccc(C(=O)NNC(=O)CSc2nnc3c(n2)[nH]c2ccc(F)cc23)cc1,5.62 µM (active),
O=C(O)c1cc(C(=O)C(=O)c2cc(C(=O)O)c(O)c3ccccc23)c2ccccc2c1O,0.316 µM (active),
COc1cccc(-c2cncnc2NCc2cccnc2)c1,,-10.5% [at 2.29 µM] (inactive)
CC1=C(\C=C/C(C)=C/C=C\C(C)=C\C(=O)O)C(C)(C)CCC1,10 µM (active) and inactive,
Cc1[nH]n2c(=O)c3c(nc2c1-c1cccc2ccccc12)CCC3,5.62 µM (active),
CC(C)OC(=O)C(C#N)c1nc2ccccc2nc1N1CCN(Cc2ccccc2)CC1 (stereo unspecified),2.82 µM (active),
O=C1C2=CC[C@@H]3C(=O)N(c4ccc(F)cc4F)C(=O)[C@H]3[C@H]2[C@H](O)[C@H]2O[C@H]12,,4.69% [at 11.4 µM] (inactive)
COc1ccccc1-c1nccc(NCc2cnc(C)cn2)n1,,19.3% [at 2.29 µM] (inactive)
Cc1cc(C)n2nc(SCC(=O)N/N=C/c3ccccc3F)nc2n1,inactive,
CC1CCN(CCc2nc3cc(NC(=O)NC4CCCCC4)ccc3n2C)CC1,inactive,
CCCSc1nnc(CSc2nc3nc(C)cc(C)n3n2)o1,inactive,
COC(=O)[C@@]1(Cc2ccc(F)cc2)[C@H]2c3cc(C(=O)N4CCCC4)n(CCc4ccc(OC)c(Br)c4)c3C[C@H]2CN1C(=O)c1ccccc1,3.16 µM (active),
COc1ccc2c(c1)N(C[C@@H](C)CN(C)C)c1ccccc1S2,inactive,
CC(=O)c1ccc(N2CCC(c3cc(-c4ccc(Cl)cc4Cl)n[nH]3)CC2)c([N+](=O)[O-])c1,3.98 µM (active),
O=C1C(=O)c2ccccc2C(O)=C1C1CCC(c2ccc(Cl)cc2)CC1 (stereo unspecified),2 µM (active),
CCOC(=O)c1c(-c2cccc(C)c2)csc1NC(=O)c1c(-c2ccccc2)noc1C,inactive,
CCOC(=O)Cn1c(-c2ccccc2)nc2ccccc2c1=O,2 µM (active),
Cn1c(=O)c2c(nc(N3CCN(c4ccccn4)CC3)n2Cc2ccc(Cl)cc2Cl)n(C)c1=O,inactive,
COc1ccc(CN(CCC#N)C(=S)NC(=O)c2ccccc2)cc1,0.631 µM (active),
CCOC(=O)Nc1ccc(C(=O)Oc2ccccc2)c(O)c1,17.8 µM (active),
CCCCCN(CCCCC)C(=O)[C@H](CCC(=O)O)NC(=O)c1ccc(Cl)c(Cl)c1,3.98 µM (active) and 1 µM (active),
CCOC(=O)NC(=O)CSc1nc2ccc(OCC)cc2[nH]1,inactive,

SMILES,AC50,"activity, negative = inhibition"
COc1cccc(-c2nccc(NCc3cccs3)n2)c1,,-26.6% [at 2.29 µM] (inactive)
CCc1nnc(NC(=O)c2c(C)nn(-c3ccccc3)c2Cl)s1,8.91 µM (active),
N/C(=N\c1nc2ccccc2o1)NC(=O)c1ccccc1F,12.6 µM (active),
c1ccc2c(c1)ncn2-c1ccc(-c2ccnc(-c3ccncc3)n2)cc1,0.224 µM (active),
O=C(Nc1nnc(C2CC2)s1)c1ccncc1,8.91 µM (active),
CCOC(=O)c1cc2sc(C)cc2n1CCCN1C(=O)c2ccccc2C1=O,3.55 µM (active),
CC(C)C(=O)C(C)(C)CCc1ccccn1,,13.3% [at 11.4 µM] (inactive)
O=C(N/N=C\c1ccc(Sc2ccccn2)o1)c1cccc(Br)c1,2.24 µM (active),
N#Cc1ccc(-c2ccccc2)nc1SCC(=O)c1cccc(Cl)c1,2 µM (active),
CCn1c(C)nc2cc(S(=O)(=O)C(F)F)ccc21,inactive,
Nc1ccc(S(=O)(=O)NC(=O)c2ccccc2)cc1,,-4.1% [at 25.6 µM] (inactive)
N#Cc1cccc(NC(=O)N2CCCC3(CCN(C(=O)c4cc(C(F)(F)F)cc(C(F)(F)F)c4)CC3)C2)c1,inactive,
CC[C@@H]1OC(=O)[C@H](C)[C@H](O[C@@H]2C[C@](C)(OC)[C@H](O)[C@H](C)O2)[C@H](C)[C@H](O[C@@H]2O[C@@H](C)C[C@@H](N(C)C)[C@@H]2O)[C@](C)(O)C[C@H](C)[C@@H]2N[C@H](COCCOC)O[C@H]([C@@H]2C)[C@]1(C)O,inactive,
CNc1nc(-c2ccccc2C(F)(F)F)nc2ccccc12,,19.6% [at 2.29 µM] (inactive)
NS(=O)(=O)c1ccc(NCc2nc3ccccc3[nH]2)cc1,,7.25% [at 11.4 µM] (inactive)
Cc1ccc(NC(=O)CCN2C(=O)c3ccncc3C2=O)cc1,14.1 µM (active),
O=C(N/N=C\c1cccc(O)c1)c1ccncc1,,1.23% [at 11.4 µM] (inactive)
Cc1sc(NC(=O)C2CCCCC2)c(C#N)c1-c1ccccc1,15.8 µM (active),
NC[C@H](O)C1CCCCCCC1,inactive,
CN(C(=O)CC(NC(=O)c1ccccc1)(c1ccccc1)c1ccccc1)c1ccccc1,15.8 µM (active),
COc1ccccc1N1CCN(CCN2C(=O)CC3(CCCC3)CC2=O)CC1,inactive,
Cn1c(=NC(=O)CCl)sc2ccccc21,inactive,
